Assay results published in the supplement of paper PMC6411743.
± gives the standard deviation of the averaged measurements. Of roughly 5,400 targets only a part is listed; those with the largest changes were picked by preference.

Target: T1, ACLY (UniProt P53396)
T1 sequence (whole entry): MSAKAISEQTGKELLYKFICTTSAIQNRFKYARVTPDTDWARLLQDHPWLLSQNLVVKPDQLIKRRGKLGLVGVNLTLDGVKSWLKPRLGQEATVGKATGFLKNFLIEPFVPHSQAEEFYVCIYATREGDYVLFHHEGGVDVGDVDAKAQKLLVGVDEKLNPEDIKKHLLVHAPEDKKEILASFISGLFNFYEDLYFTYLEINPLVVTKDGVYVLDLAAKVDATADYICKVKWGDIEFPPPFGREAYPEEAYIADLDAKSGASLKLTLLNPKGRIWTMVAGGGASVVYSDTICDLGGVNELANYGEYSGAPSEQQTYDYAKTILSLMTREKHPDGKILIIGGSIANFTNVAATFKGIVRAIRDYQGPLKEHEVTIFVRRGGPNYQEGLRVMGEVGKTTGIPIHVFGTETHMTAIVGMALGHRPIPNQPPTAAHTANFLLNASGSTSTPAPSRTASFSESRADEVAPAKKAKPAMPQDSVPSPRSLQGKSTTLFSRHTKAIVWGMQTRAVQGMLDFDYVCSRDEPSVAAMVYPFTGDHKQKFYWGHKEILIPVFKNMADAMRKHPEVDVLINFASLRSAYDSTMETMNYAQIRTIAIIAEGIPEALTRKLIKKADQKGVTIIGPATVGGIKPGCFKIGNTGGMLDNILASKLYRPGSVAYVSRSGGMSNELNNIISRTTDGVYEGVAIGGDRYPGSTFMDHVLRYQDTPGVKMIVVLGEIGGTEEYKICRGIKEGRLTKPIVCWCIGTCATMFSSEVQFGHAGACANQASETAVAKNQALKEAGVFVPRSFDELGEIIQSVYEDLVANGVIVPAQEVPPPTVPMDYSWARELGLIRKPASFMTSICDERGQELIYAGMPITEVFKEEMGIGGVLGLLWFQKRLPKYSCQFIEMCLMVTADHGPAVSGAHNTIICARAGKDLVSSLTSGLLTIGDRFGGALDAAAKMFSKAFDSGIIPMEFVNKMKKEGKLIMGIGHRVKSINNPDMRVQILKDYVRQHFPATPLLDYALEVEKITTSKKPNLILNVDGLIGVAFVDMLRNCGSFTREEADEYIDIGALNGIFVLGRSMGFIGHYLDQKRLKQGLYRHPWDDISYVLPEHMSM
Assay: NP40-soluble protein abundance relative to vehicle (solubility fold change) (ratio); higher = more soluble protein in presence of GTP
Protocol: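 Solubility proteome profiling in Jurkat crude lysate. Lysate was treated with Mg-GTP (0.1-10 mM) for 10 min at room temperature and 3 min at 37 °C, then solubilised with 0.8% NP40 and benzonase, followed by ultracentrifugation. Proteins were quantified by TMT10 LC-MS/MS; the value is the NP40-soluble abundance relative to the NP40-processed vehicle, from 3 independent experiments.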

`Nc1nc2c(ncn2[C@@H]2O[C@H](COP(=O)(O)OP(=O)(O)OP(=O)(O)O)[C@@H](O)[C@H]2O)c(=O)[nH]1` [guanosine triphosphate] gave an NP40-soluble protein abundance (concentration: 0.1mM) of 1.06 ± 0.044, an NP40-soluble protein abundance (concentration: 0.5mM) of 1.08 ± 0.088 and an NP40-soluble protein abundance (concentration: 1mM) of 0.972 ± 0.084. It also gave an NP40-soluble protein abundance (concentration: 2mM) of 0.968 ± 0.11, an NP40-soluble protein abundance (concentration: 4mM) of 0.991 ± 0.084 and an NP40-soluble protein abundance (concentration: 6mM) of 0.963 ± 0.11. The NP40-soluble protein abundance (concentration: 8mM) was 0.97 ± 0.065 and the NP40-soluble protein abundance (concentration: 10mM) was 0.906 ± 0.07.
